Bioassay records: PubChem BioAssay, National Center for Advancing Translational Sciences (NCATS)
Hits are enriched below; roughly 6% of the tested compounds scored in any of these assays.
D1 agonist: agonists of human D1 dopamine receptor. HEK293 T-REx D1 cells, calcium flux, agonist mode. activation, % at 2 µM. actives 1% (n = 360,000). AID 504660; in the data active = activation above about 30%; also: 0% is about no effect
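Tetracycline-induced HEK293 TREx D1 cells, force-coupled to calcium signalling, were dye-loaded with a no-wash calcium kit. Compound was pin-added after a 10 s baseline. Fluorescence was read kinetically at 1 cycle/s for 180 s, with calcium rises flagged as agonism.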
D3 antag: antagonists of human D3 dopamine receptor; actives 2.5% (n = 360,000); P35462; D3R cells, DiscoveRx beta-arrestin luminescence, antagonist mode; active compounds read low; max response, negative = inhibition, %; in the data active = max response below about -50%; inconclusive = no clear call, values can overlap the other calls; also: % is scaled to controls: 0 for no effect and ±100 for the full control effect
Target sequence (P35462 whole entry, looked up): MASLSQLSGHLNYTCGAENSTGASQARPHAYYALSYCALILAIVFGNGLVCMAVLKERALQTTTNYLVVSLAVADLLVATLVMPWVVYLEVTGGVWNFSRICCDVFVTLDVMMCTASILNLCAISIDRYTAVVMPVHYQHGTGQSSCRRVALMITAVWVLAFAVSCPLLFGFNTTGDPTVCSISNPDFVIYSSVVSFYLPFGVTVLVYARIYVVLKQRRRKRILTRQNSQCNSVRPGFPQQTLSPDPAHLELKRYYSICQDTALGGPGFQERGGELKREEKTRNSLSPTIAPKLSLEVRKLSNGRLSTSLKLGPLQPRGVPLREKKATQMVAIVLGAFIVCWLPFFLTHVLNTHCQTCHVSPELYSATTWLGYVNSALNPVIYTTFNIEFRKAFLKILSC
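Cells expressing the human receptor were seeded at 1500 cells/well, incubated overnight at 37 degrees C in 5% CO2, then exposed to library compounds with dopamine controls for 90 minutes at 37 degrees C before luminescent detection.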
DRD3 agonist: agonists of human D3 dopamine receptor | P35462 | D3R DiscoveRx beta-arrestin cells, luminescence, 90 min | max activation, % | actives 0.58% (n = 410,000); in the data active = max activation above about 30%; also: 0% is about no effect
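Agonist-mode cell screen: cells plated at 1500/well and incubated overnight at 37 °C, then exposed to library compounds for 90 min at 37 °C. Detection reagent was added for 30–60 min at room temperature, and luminescence was read.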
D1 potentiator: potentiators of human D1 dopamine receptor. P21728. HEK293 TREx D1 cells, calcium flux, dopamine EC20 potentiation. potentiation, % at 10 µM. actives 0.036% (n = 360,000); in the data active = potentiation above about 30%; also: 0% is about no effect
D1 antag: antagonists of human D1 dopamine receptor; P21728; HEK293 TREx D1 cells, calcium flux, dopamine EC80; active compounds read low; activity change, negative = inhibition, % at 10 µM; actives 3.2% (n = 360,000); in the data active = activity change below about -30%; also: % is scaled to controls: 0 for no effect and ±100 for the full control effect
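Antagonism measured as reduced calcium response to an EC80 dopamine addition following 180 s compound pre-read; cells were inducible HEK293 Trex D1 plated overnight at 30 C, read kinetically at 1 cycle/sec.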
* = called active by the depositor; ? = inconclusive; . = not tested or not shown.

SMILES | D1 agonist | D3 antag | DRD3 agonist | D1 potentiator | D1 antag
COc1ccccc1Oc1ccc(S(=O)(=O)NCc2ccccn2)cc1 | 14 | -79* | 15 | -8 | -54*
C=CCn1c(-c2cccs2)nc2ccccc21 | 0 | 0 | -18 | -11 | -52*
COc1ccccc1N1CCN(C2CCN(S(=O)(=O)c3ccc(C)cc3)CC2)CC1 | 1 | -70* | -39 | -5 | 5
O=C(COc1ccccc1)Nc1nc2c(s1)CCCC2 | -2 | -77* | -13 | -6 | 11
CCCCSc1nc2sc3c(c2c(=O)n1-c1ccccc1)CCN(C)C3 | 2 | -2 | -4 | 9 | 12
CCOC(=O)c1cnc(Nc2nc3ccccc3o2)nc1CN1CCN(C)CC1 | 0 | 0 | -2 | -1 | -56*
COc1ccccc1CNCC(=O)Nc1cc(S(=O)(=O)N2CCOCC2)ccc1Cl | 2 | -8 | 13 | -3 | -6
CCOC(=O)C(NC(=O)CC(C)C)(Nc1sc(C)c(CC)c1C#N)C(F)(F)F (centres undefined) | 2 | 7 | 2 | -11 | -83*
Cc1ccc(S(=O)(=O)N2CCN(C(=O)[C@H](Cc3ccccc3)NC(=O)c3ccco3)CC2)cc1C | 2 | -19 | -10 | -3 | 7
NC(=O)C[n+]1cccc(CNC(=O)c2ccc(OC(F)F)cc2)c1 | 1 | 9 | 0 | 4 | -30*
COc1ccc(CN2CCN(Cc3c[nH]c4ccccc34)CC2CCO)c(F)c1 (centres undefined) | 15 | 0 | -11 | -11 | -36*
O=C(Nc1nc2ccc(F)cc2s1)c1nc(S(=O)(=O)Cc2ccccc2F)ncc1Cl | 0 | . | -28 | 12 | -34*
CCOc1ccc(NC(=O)CSc2nnnn2C2CCCC2)cc1 | 47* | ? | -16 | . | -1
COc1cc(NC(=O)c2cc(-c3cccnc3)nc3ccc(Br)cc23)cc(OC)c1 | 3 | 27 | 36* | 1 | -4
Cc1ccc(-n2c(=O)[nH]c3cc(C(=O)NCc4ccccc4)ccc3c2=O)cc1 | 8 | . | 2 | -1 | -77*
Cc1ccc(-n2nc(-c3ccc(N)cc3)cc2N)cc1 | 0 | 6 | -6 | 0 | -7
c1ccc(N2OCC3Cn4c(nc5ccccc54)C32)cc1 (centres undefined) | 5 | ? | 19 | -3 | -36*
O=C(O)C1CCCCC1C(=O)Nc1ccccc1Cl (centres undefined) | 3 | 24 | 13 | 1 | -2
COc1ccc(C(=O)N2CCOC2CNC(=O)C(=O)NCCc2ccccc2OC)cc1 (centres undefined) | 1 | 9 | -3 | -3 | -12
CC(C)=CCC/C(C)=C/COc1c2ccoc2cc2oc(=O)ccc12 | 40* | . | . | 6 | -2
COc1cccc(CNC(=O)Cn2cc3c(n2)-c2c(oc(C(=O)N4CCCC4)c2C)CC3)c1OC | 1 | . | 14 | 4 | 7
COc1cc2nc(CN3CCN(S(=O)(=O)c4ccccc4C(F)(F)F)CC3)[nH]c(=O)c2cc1OC | . | -13 | -6 | . | .
COc1ccc(NC(=O)c2cc(C3CCCCN3C(=O)C3CC3)on2)c(C)c1 (centres undefined) | . | -111* | -23 | . | .
COc1cccc(CNS(=O)(=O)c2ccc3c(c2)N(C(C)=O)CCO3)c1 | 0 | -4 | -10 | -8 | -90*
Cc1cc(C)nc(/N=C(\N)Nc2ccc(-c3ccccc3)cc2)n1 | 34* | 3 | 10 | -2 | 0
SMILES | D1 agonist | D3 antag | DRD3 agonist | D1 potentiator | D1 antag
COc1ccc(S(=O)(=O)N2CCCC(C(=O)NCc3ccco3)C2)cc1OC (centres undefined) | 2 | -28 | -3 | 0 | -2
CCn1c(N2CCN(S(=O)(=O)c3ccc(F)cc3)CC2)nc2ccccc21 | 9 | -7 | 10 | -1 | 1
CC(NS(=O)(=O)c1ccc(Br)cc1)c1ccccc1 (centres undefined) | 1 | -1 | 4 | -8 | -34*
O=C(NCCc1ccccc1)c1ccc2c(c1)nc1n2CCOC1 | 1 | . | 6 | -2 | -6
CCCCCc1cc(O)c2c(C)cc(=O)oc2c1 | 108* | -26 | 3 | -18 | -10
Cc1cccc(NC(=O)CSc2nc3[nH]c(=O)cc(O)c3s2)c1 | 2 | 7 | -10 | 6 | -32*
N#CC(C(=O)NCc1ccccc1)c1nc2ccccc2nc1N1CCCC1 (centres undefined) | 8 | -11 | 4 | -7 | 11
CC(C)(C)[C@@H]1COC(=O)[C@H](Cc2ccc(F)cc2)CC/C=C\C[C@@H](CC(=O)N(CCO)Cc2ccccc2)C(=O)N1 | . | 3 | 19 | . | .
